Measured values from ChEMBL document CHEMBL3988442, “University of Dundee, Small-Polar-MMV Screening Library” (2021).
For some assays here: Potency and affinity values are given separately.

Tests used:
Design in all cases: scale not given: direction of the effect not stated beside the values
[1] = biological target: Protein translocase subunit SecA (Escherichia coli (strain K12)) (UniProt P10408); assay: Assay to Identify E. coli SecA ATPase Inhibitors; assay type: functional; settings: 30 µM
[2] = biological target: T1, Ubiquitin-activating enzyme e1, putative (Leishmania donovani (strain BPK282A1)) (UniProt E9BSI1); assay: Leishmania donovani Ubiquitin Activating Enzyme (LdE1); assay type: functional; settings: 30 µM
T1 sequence (whole entry): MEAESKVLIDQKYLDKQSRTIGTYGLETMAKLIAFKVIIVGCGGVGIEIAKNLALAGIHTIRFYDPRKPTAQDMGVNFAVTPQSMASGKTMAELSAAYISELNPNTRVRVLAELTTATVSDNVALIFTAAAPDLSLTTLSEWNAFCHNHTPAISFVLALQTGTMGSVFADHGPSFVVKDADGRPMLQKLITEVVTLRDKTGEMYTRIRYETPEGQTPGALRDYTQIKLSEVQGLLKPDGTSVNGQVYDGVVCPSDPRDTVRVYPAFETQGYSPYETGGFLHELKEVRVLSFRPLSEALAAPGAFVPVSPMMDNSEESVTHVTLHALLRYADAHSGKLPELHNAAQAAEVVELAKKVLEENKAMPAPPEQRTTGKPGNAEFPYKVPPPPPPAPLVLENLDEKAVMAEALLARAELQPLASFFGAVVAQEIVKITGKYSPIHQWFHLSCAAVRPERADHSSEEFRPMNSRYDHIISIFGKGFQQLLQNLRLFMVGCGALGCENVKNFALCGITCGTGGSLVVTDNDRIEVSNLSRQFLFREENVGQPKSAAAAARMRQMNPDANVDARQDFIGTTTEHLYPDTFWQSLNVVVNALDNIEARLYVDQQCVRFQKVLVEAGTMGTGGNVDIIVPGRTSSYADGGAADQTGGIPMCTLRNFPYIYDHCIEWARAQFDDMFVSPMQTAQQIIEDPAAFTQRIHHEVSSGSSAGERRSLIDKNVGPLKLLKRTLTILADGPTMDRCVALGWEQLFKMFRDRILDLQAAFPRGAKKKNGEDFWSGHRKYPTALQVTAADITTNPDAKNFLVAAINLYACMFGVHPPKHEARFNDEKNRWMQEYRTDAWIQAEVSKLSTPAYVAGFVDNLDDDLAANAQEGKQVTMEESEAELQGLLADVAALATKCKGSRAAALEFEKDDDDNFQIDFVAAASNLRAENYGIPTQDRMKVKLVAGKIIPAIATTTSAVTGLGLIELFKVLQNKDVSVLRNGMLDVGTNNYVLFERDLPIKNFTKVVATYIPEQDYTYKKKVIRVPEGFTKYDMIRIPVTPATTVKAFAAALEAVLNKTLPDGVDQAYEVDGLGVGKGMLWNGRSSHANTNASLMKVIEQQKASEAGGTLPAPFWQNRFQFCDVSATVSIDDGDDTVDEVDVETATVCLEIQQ

[3] = biological target: Sialic acid-binding Ig-like lectin 9 (Homo sapiens) (UniProt Q9Y336); assay: Hs-Siglec9 ALPHAscreen SOP 20170721; settings: 10 µM
Trypanosoma cruzi = assay: Trypanosoma cruzi phosphomannomutase and mannose-1-phosphate guanylyltransferase assay; assay type: functional; settings: 10 µM
[4] = biological target: T2, Arginase-2, mitochondrial (Homo sapiens) (UniProt P78540); assay: in vitro enzyme assay to detect the production of urea directly proportional to the activity of Arginase II; assay type: functional; settings: 33.3 µM; note: in the data most compounds retested in dose-response had high values
T2 sequence (whole entry): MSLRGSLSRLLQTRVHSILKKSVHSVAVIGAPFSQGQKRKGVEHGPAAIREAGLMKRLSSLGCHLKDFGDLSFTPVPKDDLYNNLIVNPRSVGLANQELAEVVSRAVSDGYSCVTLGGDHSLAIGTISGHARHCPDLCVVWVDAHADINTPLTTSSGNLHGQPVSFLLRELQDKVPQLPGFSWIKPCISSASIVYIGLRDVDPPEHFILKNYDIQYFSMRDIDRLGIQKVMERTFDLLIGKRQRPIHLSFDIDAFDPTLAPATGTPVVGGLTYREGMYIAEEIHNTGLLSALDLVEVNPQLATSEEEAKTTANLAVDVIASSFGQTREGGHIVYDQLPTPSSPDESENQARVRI

[5] = biological target: T3, Proteasome subunit beta (Trypanosoma cruzi) (UniProt O96673); assay: Trypanosoma cruzi proteasome chymotrypsin-like activity (TcProtChymo) assay.; note: in the data most compounds retested in dose-response had high values; assay type: functional; settings: 9.37 µM
T3 sequence (whole entry): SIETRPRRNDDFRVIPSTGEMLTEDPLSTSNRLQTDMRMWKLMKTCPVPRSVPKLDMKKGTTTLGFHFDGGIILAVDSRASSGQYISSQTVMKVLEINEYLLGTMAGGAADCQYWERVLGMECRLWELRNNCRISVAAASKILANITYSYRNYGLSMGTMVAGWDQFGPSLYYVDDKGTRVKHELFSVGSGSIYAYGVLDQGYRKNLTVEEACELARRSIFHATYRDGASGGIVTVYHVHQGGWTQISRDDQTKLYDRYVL

Homo sapiens = species: Homo sapiens; assay: To identify inhibition of the IFN signalling (Jak-Stat) pathway via expression of an eGFP reporter gene under the control of an IFN-stimulated response element (ISRE) containing MxA promoter.; assay type: functional; settings: 30 µM
[6] = biological target: T4, Tyrosyl-tRNA synthetase, putative (Trypanosoma cruzi (strain CL Brener)) (UniProt Q4DSP6); assay: Trypanosoma cruzi tyrosyl tRNA synthetase (TcYRS) _High Tyrosine SOP; assay type: functional; settings: 30 µM; note: in the data most compounds retested in dose-response had high values
T4 sequence (whole entry): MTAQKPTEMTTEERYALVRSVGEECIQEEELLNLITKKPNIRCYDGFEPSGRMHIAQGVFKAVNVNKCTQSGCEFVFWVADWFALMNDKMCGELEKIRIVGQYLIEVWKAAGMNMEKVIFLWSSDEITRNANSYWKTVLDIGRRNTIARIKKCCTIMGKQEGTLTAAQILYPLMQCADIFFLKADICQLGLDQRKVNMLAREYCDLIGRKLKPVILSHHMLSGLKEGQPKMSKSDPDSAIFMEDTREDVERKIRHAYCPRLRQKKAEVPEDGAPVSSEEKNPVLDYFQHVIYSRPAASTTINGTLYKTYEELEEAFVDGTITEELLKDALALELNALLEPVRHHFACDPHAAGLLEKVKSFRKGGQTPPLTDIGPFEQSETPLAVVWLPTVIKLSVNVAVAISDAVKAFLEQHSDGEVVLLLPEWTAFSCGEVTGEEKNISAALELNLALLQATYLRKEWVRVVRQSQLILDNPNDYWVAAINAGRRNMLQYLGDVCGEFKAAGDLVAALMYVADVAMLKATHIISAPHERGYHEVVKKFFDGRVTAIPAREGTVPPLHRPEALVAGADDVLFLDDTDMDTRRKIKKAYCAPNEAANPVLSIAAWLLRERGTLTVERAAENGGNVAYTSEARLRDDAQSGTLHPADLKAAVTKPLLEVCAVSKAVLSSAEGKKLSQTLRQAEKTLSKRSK

[7] = biological target: T4, Tyrosyl-tRNA synthetase, putative (Trypanosoma cruzi (strain CL Brener)); assay: Trypanosoma cruzi tyrosyl tRNA synthetase (TcYRS) SOP; assay type: functional; settings: 30 µM
[8] = biological target: Chromo domain-containing protein 1 (Saccharomyces cerevisiae (strain ATCC 204508 / S288c) (Baker's yeast)) (UniProt P32657); assay: ScCHD-1 Enzyme Inhibition Assay; assay type: functional; settings: 30 µM; note: in the data most compounds retested in dose-response had high values
Chain of Chromo domain-containing protein 1 (Saccharomyces cerevisiae (strain ATCC 204508 / S288c) (Baker's yeast)) (P32657 whole entry, the tested form may be a part): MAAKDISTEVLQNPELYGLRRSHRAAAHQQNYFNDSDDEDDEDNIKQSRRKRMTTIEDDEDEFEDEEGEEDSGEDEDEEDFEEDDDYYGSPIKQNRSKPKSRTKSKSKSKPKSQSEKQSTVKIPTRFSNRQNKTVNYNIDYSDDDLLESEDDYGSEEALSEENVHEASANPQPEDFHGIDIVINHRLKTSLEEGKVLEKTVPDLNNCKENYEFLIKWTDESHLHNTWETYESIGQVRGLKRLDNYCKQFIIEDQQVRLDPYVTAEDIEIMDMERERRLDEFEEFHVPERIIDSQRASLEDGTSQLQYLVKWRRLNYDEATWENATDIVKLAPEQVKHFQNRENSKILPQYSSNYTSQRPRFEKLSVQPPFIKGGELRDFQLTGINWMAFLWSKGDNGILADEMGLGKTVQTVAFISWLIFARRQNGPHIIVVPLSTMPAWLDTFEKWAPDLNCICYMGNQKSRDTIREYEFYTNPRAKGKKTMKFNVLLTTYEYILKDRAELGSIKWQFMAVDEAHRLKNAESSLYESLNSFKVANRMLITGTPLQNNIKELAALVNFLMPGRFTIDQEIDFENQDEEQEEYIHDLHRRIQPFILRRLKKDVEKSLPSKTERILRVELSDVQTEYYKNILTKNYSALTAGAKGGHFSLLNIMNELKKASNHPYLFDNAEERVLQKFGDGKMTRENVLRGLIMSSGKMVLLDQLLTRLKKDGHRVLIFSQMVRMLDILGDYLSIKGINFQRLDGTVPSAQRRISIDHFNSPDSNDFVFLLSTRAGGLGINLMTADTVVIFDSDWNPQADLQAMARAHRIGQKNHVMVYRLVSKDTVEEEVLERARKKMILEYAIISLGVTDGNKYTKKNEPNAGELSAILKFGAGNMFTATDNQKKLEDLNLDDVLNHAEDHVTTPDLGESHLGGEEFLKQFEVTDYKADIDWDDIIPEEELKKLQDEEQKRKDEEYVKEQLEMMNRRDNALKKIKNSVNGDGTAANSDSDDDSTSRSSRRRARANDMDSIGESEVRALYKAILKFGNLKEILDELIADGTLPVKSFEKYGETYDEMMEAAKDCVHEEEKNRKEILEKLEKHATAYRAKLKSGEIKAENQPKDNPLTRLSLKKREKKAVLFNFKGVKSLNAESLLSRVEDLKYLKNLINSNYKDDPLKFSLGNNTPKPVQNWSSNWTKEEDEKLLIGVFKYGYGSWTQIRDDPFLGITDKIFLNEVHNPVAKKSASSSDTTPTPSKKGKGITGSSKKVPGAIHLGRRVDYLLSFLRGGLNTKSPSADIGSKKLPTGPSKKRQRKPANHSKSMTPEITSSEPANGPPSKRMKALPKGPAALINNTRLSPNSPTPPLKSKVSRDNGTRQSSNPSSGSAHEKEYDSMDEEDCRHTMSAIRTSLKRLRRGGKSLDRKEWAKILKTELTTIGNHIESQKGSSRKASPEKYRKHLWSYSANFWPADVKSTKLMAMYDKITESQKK

Chain of Protein translocase subunit SecA (Escherichia coli (strain K12)) (P10408 whole entry): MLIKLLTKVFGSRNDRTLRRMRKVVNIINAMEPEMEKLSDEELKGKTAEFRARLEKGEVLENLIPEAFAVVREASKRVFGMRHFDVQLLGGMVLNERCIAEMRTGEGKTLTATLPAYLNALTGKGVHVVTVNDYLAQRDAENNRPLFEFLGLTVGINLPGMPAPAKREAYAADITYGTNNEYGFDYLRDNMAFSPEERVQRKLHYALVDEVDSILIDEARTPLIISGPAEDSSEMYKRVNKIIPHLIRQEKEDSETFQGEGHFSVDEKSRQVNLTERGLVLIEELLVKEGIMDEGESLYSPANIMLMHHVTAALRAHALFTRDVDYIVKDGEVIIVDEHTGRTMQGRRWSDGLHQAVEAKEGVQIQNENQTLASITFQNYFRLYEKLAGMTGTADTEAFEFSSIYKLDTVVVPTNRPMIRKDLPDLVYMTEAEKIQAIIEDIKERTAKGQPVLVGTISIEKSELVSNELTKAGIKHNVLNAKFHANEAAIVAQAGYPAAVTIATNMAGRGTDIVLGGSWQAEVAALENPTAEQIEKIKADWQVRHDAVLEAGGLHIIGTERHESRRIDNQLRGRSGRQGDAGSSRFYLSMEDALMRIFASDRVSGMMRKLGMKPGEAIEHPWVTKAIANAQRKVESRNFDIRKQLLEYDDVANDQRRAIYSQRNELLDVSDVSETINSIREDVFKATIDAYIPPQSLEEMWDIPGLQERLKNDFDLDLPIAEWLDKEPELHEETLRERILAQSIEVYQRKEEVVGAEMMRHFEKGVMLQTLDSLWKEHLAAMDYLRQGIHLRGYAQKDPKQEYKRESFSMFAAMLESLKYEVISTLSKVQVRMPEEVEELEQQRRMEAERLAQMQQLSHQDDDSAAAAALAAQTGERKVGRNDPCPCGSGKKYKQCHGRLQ
Chain of Sialic acid-binding Ig-like lectin 9 (Homo sapiens) (Q9Y336 whole entry): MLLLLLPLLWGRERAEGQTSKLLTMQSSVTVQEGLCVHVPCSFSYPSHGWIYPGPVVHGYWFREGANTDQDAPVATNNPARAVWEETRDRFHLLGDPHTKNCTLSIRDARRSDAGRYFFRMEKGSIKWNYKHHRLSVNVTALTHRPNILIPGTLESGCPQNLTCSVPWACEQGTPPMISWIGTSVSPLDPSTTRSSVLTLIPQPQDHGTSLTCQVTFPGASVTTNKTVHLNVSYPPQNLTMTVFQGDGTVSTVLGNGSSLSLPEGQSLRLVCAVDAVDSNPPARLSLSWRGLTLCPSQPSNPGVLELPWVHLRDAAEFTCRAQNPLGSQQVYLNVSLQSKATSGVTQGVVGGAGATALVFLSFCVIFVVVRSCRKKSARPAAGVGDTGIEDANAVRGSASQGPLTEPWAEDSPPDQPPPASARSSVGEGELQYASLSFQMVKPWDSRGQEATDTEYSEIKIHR

Compound | Percent Effect [1] | Percent Effect [2] | Percent Effect [3] | Percent Effect (Trypanosoma cruzi) | Percent Effect [4] | Percent Effect [5] | Percent Effect (Homo sapiens) | Percent Effect [6] | Percent Effect [7] | Percent Effect [8]
CC1CCCCN1C(=O)CN1CCN(c2ccc3nncn3n2)CC1 (stereo not given) | -3.43% | 15.4% | 1.72% | 7.42% | -0.82% | 11.3% | 6.75% | 6.22% | 13.2% | -7.79%
CCc1c(C)nn(CCNC(=O)C2CCCN(C(=O)N(C)C)C2)c1C (stereo not given) | -6.94% | 5.41% | 6.18% | 2.04% | 6.64% | 7.36% | 10.5% | 5.85% | 14.6% | 41.1%
O=C(O)c1ccc2ccc(N3CCN(CC4CC4)CC3)n2c1 | -3.4% | 14.3% | 1.31% | 3.38% | 2.74% | 9.7% | 7.8% | 18.4% | 12.5% | -4.22%
CN(C)S(=O)(=O)N1CCN(C(=O)c2ccc3ccn(C)c3c2)CC1 | -5.48% | 8.11% | 12% | 5.72% | 8.74% | 13.9% | 5.78% | 2.66% | 9.76% | -5.25%
CC(C(=O)N1CCCC1)N1CCC(c2nccn2CC2CCC2)CC1 (stereo not given) | -7.94% | 0% | -0.943% | -1.07% | 0.35% | 1.71% | 1.41% | 9.04% | 12.2% | 2.51%
COc1cccc(-c2noc(C3CCN(Cc4cn(C)nc4C)C3)n2)c1 (stereo not given) | -3.83% | 14.7% | 3.58% | 5.72% | -1.33% | 14.1% | 31.6% | 6.35% | 20% | -24.7%
Cc1cc(C)c(OCC(=O)NS(=O)(=O)c2c(C)noc2C)c(C)c1 | -3.67% | -2.56% | -14.2% | 5.54% | 1.23% | 1.11% | 7.01% | 1.44% | 10.8% | 1.12%
COCc1nc(CNC2CCSCC2)no1 | -6.18% | 2.7% | 1.55% | 3.98% | 1.75% | 7.36% | -12.7% | 3.72% | 9.76% | -0.943%
COCC(=O)N1CC[C@@H](O)[C@@H]1Cc1ccccc1 | -2.38% | 3.9% | -3.29% | 1.27% | -4.45% | 6.27% | -19.5% | -5.79% | 0% | -0.374%
COc1c(CNC2CCSc3ccc(F)cc32)c(C)nn1C (stereo not given) | 0.667% | 13% | 7.38% | -0.373% | -12.5% | 10.9% | 64.7% | 5.88% | 11.8% | -4.85%
O=C(Nc1cccnc1)[C@H]1C[C@H]2OCC[C@H]2N(C(=O)c2ccsc2)C1 | -4.32% | 11.7% | 13% | 4.58% | 17% | 10.5% | -7.28% | 4.74% | 12.8% | 18.5%
c1ccc(OCc2nnc3n2CCN(CC2CCOCC2)C3)nc1 | -2.49% | 1.3% | -1.26% | -1.07% | -2.43% | -0.0883% | -3.47% | 0.526% | -89.7% | -2.56%
Cc1nc(-c2nnc[nH]2)sc1C(=O)N(Cc1cccnc1)C1CC1 | -4.44% | 12.8% | -5.72% | 6.67% | -0.41% | 7.42% | 9.73% | 2.39% | 18.1% | -6.07%
CCC1c2ccsc2CCN1C(=O)NCCNc1ncccn1 (stereo not given) | 0.216% | 15.4% | -5.88% | 6.29% | 6.15% | 9.3% | 10% | 6.22% | 22.9% | -7.01%
COc1ccccc1-c1noc(CN2CCCC2Cn2cccn2)n1 (stereo not given) | -4.25% | -13.3% | 1.74% | 3.01% | -0.444% | 14.3% | 1.34% | 1.58% | 0% | -7.06%
Cc1ccc(C(=O)N2CCN(CCc3cccs3)CC2)c(=O)[nH]1 | -2.8% | 2.56% | -0.768% | -1.6% | 8.61% | -2.65% | 24.3% | 3.35% | 10.8% | -2.19%
CC(C)C(NC(=O)Cn1ccc(=O)n(C)c1=O)c1ccc(F)cc1 (stereo not given) | 1.48% | 18.2% | -2.41% | -7.09% | 5.53% | 7.19% | 22.3% | 6.86% | 18.8% | -8.33%
Cc1noc(C)c1C(=O)N1C[C@H]2CCC[C@@]2(COc2ccccn2)C1 | -6.59% | 11.7% | 1.71% | 8.28% | -7.29% | 12.3% | -28.1% | 3.68% | 12.8% | -2.44%
c1cnn(Cc2nnc3n2CCCN(CC2CCOCC2)C3)c1 | -8.53% | 1.3% | -2.75% | -3.02% | -2.83% | 3.62% | 1.85% | -0.526% | 5.13% | 2.31%
Cc1nccn1-c1cccc(C2CCCN(C(=O)c3cc[nH]n3)C2)n1 (stereo not given) | 0.661% | 25.3% | -9.09% | 0.395% | -3.98% | 17.9% | 32.9% | 1.06% | 10% | -7.28%
COCC(=O)N1CC[C@@H](N2CCOCC2)[C@@H]1Cc1ccccc1 | -3.93% | 14.3% | -1.41% | 0.0974% | 13.8% | 22% | -2.33% | 17.4% | 15.4% | 2.12%
CN1CCCN(c2nccc(-c3c[nH]nc3C3CCCCC3)n2)CC1 | 2.25% | 8% | -4.76% | -6.22% | 1.33% | 24% | 23% | 0.526% | 2.56% | -14.2%
COc1cccc(OC)c1CN1CCC2(CC(Nc3ccncn3)C2)C1 (stereo not given) | -0.631% | 1.33% | 2.05% | -4.93% | 1.77% | 3.61% | 11.6% | 5.29% | 5% | -14%
